Compounds with a hit are over-represented: about 12% of the library has one in this group of screens.
ROMK primary – human ROMK K+ channel modulation, primary screen | Tet-inducible ROMK, thallium flux fluorescence; actives lie on both sides | B-score at 10 µM | 130,000 compounds, 2% hits;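 active = signal ratio slope over the read window, or its plate-corrected B-score, at least 3 SD from the plate mean, either direction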;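 note: B-score of the F/F0 ratio slope over 7 to 12 s after thallium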
Insulin prom up – MIN6 insulin promoter up-regulation; MIN6 insulin promoter-GFP reporter, high-content imaging; hits give high values; z-score at 5 µM; 190,000 compounds, 0.3% hits; AID 1625;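 active = z-score above 3 at 5 µM with at least 500 cells counted in the well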
Cl transport mod – modulators of human KCC2 chloride dependent transport; Q9H2X9; KCC2 cells, thallium flux FluoZin-2 fluorescence; B-score of Tl+ flux slope (higher = more flux/activation; lower = inhibition) at 10 µM; 190,000 compounds, 2.2% hits;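 active = thallium flux slope and its plate-corrected score both differing from the plate sample mean at a set confidence after two filtering rounds, in either direction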;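 note: slope of fluorescence scaled to starting intensity during 10 to 20 s after thallium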
WT yeast gro inh – growth inhibition of WT yeast, mitochondrial fusion screen; mitochondrial fusion phenotypic screen, WT strain; inhibition, % at 10 µM; 190,000 compounds, 2.1% hits; in the data active = inhibition above about 58%; tested in S. cerevisiae
Lmaj promast – reduces viability of Leishmania major promastigotes. resazurin fluorescence viability. inhibition, % at 10 µM. 200,000 compounds, 9% hits; in the data active = inhibition above about 50%;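 note: promastigotes grown with compound for 44 hours at 28 °C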
Insulin prom inh – TRM-6 insulin promoter activity inhibition; TRM-6 cells (human fetal islet line), insulin promoter-eGFP reporter, imaging; reporter expression induced with tamoxifen; 130,000 compounds, 0.9% hits; inhibition, % at 2 µM;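 active = inhibition above the mean plus 3 SD, with well images judged a real hit on visual review, cut at about 60% in these data, passing the limit was not always enough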
An asterisk follows results filed as active; . = not tested or not shown.

SMILES	ROMK primary	Insulin prom up	Cl transport mod	WT yeast gro inh	Lmaj promast	Insulin prom inh
COc1cccc(NC(=S)N2CCn3cccc3C2c2cccnc2)c1 (stereo not drawn)	0.3	2.1	1	8	88*	.
CC(C)C(NC(=O)C12CC3CC(CC(C3)C1)C2)C(=O)NC1=NCCS1 (stereo not drawn)	.	-0.8	0.22	66*	35	-38
Cc1cccc(C(=O)NC(NCCc2ccccc2)C(Cl)(Cl)Cl)c1 (stereo not drawn)	0.039	0.33	-0.92	59*	15	.
O=S(=O)(NCc1cccnc1)c1cccc2cccnc12	-0.53	0.77	1.1	-8	0	-68
CSc1ccccc1NC(=O)c1ccc(Cl)s1	.	0.41	-1.6	.	10	0
O=C(Nc1ccc(Cl)cn1)C1C(c2ccccc2)C1(Cl)Cl (stereo not drawn)	.	.	0.074	71*	25	0
COc1ccc(C2CC2/C(=N/O)c2ccccc2)cc1 (stereo not drawn)	0.53	-0.14	0.051	20	2	0
Cc1cccc2sc(NC(=O)C3c4ccccc4Oc4ccccc43)nc12	.	0.2	.	1	81*	27
Cc1cc(C)[n+](-c2ccc(F)cc2)c2[nH]c(=O)[nH]c(=O)c12	.	0.73	-0.5	26	-7	-16
CCc1ccccc1NC(=O)NC1CC2CCC(C1)N2Cc1cccs1 (stereo not drawn)	.	-1.1	0.33	7	76*	3
NNC(=O)c1cccc(COc2cccc(Br)c2)c1	.	.	-0.81	73*	0	54
CCOc1ccc2nc(SCC(=O)N(C)C)[nH]c2c1	-0.86	1.7	-1.4	2	-6	0
CC(=O)Nc1ccc(S(=O)(=O)N2CCSC2c2ccccc2)cc1 (stereo not drawn)	.	0.62	-0.71	-7	14	32
Cc1cc(OCCCCn2ccnc2)cc(C)c1Cl	-1.7	.	0.73	76*	99*	.
CSCCC(NS(=O)(=O)c1ccc2ccccc2c1)C(=O)OCC(=O)c1ccc(C(C)C)cc1 (stereo not drawn)	-0.49	-0.04	-0.43	29	87*	-19
Cn1ccnc1C(=O)c1cc(SCC(=O)N2CCOCC2)nc2ccccc12	0.14	0.31	1.5	-15	7	.
O=C(Nc1ccccc1)c1ccccc1OCc1cccc([N+](=O)[O-])c1	.	-0.32	-1.4	-10	55*	-46
Oc1ccccc1/C=N/n1cnn(Cc2ccccc2Cl)c1=S	0.63	-1.6	1.6	-4	-8	-25
O=C(c1cc(COc2ccc(F)cc2F)on1)N1CCCC(c2ccccc2)C1 (stereo not drawn)	-0.71	0.1	-1.6	45	-4	.
O=C(Nc1cccc(NC(=O)c2sc3ccccc3c2Cl)c1)c1ccco1	.	-0.38	-0.32	28	81*	-20
Cc1cc(C(=O)N/N=C/c2c[nH]c3ccccc23)c(C)o1	.	0.32	-0.61	5	-5	-27
N#CC1=C(N)Oc2cc3ccccc3cc2C1c1cccnc1 (stereo not drawn)	.	1.3	0.43	-5	85*	16
O=C1c2ccccc2C2(c3ccc(F)cc3)NCCN12 (stereo not drawn)	1.6	0.17	1.6	-4	58*	24
O=C1C=C(NC(=O)Nc2ccc(Cl)c(Cl)c2)CCC1	-0.34	-0.65	.	80*	-3	.
C=CCOc1c(Br)cc(/C=N/NC(=O)Cc2ccc(C(F)(F)F)cc2[N+](=O)[O-])cc1OC	.	-0.4	0.73	-5	22	3
SMILES	ROMK primary	Insulin prom up	Cl transport mod	WT yeast gro inh	Lmaj promast	Insulin prom inh
Cc1cc([N+](=O)[O-])ccc1NC(=S)NC(=O)Cc1ccccc1	-0.49	.	8.5*	8	-8	.
O=C(Cn1nnc2ccccc21)OCC(=O)c1ccccc1	0.27	-0.11	3.2*	-9	-3	31
Cc1nnc(NC(=O)CSc2nnc(-c3ccccc3)n2C)s1	1.8	0.01	0.32	-2	1	.
S=C(NCc1ccco1)N1CCN(c2ccccc2Cl)CC1	-0.057	0.04	-2	72*	-9	.
CC(C)c1ccc(NC(=O)COc2nnc(-c3cccs3)c(-c3cccs3)n2)cc1	-2.5	-1.5	0.38	7	83*	.
Cc1ccc(S(=O)(=O)Nc2ccccc2CNc2ccccn2)cc1	.	0.02	-0.83	7	59*	-27
COc1cnc(-c2ccccn2)nc1Oc1ccccc1Cl	.	-0.95	0.089	61*	44	.
CCOc1ccc(S(=O)(=O)NCCC2=CCCCC2)c2ccccc12	.	-0.13	0.51	1	28	12
COc1ccc(-n2c3c(cc(C(=O)NNc4ccccc4C)c2=O)C(=O)CC(C)(C)C3)cc1	-0.44	.	-0.11	7	47	-50
CCc1ccc2[nH]c(=O)c(CN(CCO)C(=O)NCc3ccccc3)cc2c1	.	-0.28	.	1	.	.
CN(C)c1ccc(C(=O)OCC(=O)N2CCCCCC2)cc1	-0.94	0.2	0.64	1	2	-14
O=C(COc1ccc(S(=O)(=O)NC2CCCCC2)cc1)NC1CCCCC1	.	.	-0.94	-2	10	-338
O=C(C1=C[C@H](C2CCCCC2)C[C@H](OCc2ccc(CO)cc2)O1)N1CCN(Cc2ccc3c(c2)OCO3)CC1	.	0.4	0.37	70*	68*	.
N#C/C(=C\c1cn[nH]c1-c1ccccc1)C(=O)NC1CCCCCC1	.	.	-0.34	4	26	-10
CCCCCNC(=O)CCn1c(=O)oc2ccccc21	.	.	0.28	-11	0	-1
CCCOC(=O)Nc1ccc(N2CCCCC2)cc1	-0.0054	1.1	0.3	1	2	7
O=c1cc(CN2CCC(Cc3ccccc3)CC2)nc2sccn12	1	-0.39	-0.31	8	88*	-60
CCC(=O)c1ccc(OCC(O)CN(CCc2ccccc2)Cc2ccccc2)cc1 (stereo not drawn)	.	-1.1	.	-11	100*	.
COc1ccc(CN(Cc2ccccn2)S(=O)(=O)c2ccc(-n3cnnn3)c(OC)c2)cc1	0.0059	.	-0.67	-1	80*	3
Cc1ccc(C(=O)C[n+]2ccc(Cc3ccccc3)cc2)cc1	-0.17	-0.41	-0.0044	8	86*	.
CCc1ccc(C2CC(=O)N3CN(c4ccccc4)CSC3=C2C#N)cc1 (stereo not drawn)	.	0.19	.	3	7	.
COc1ccc(CC(=O)Nc2nc3ccccc3[nH]2)cc1	.	-0.76	0.24	.	.	.
CNC(=S)N(CCc1c(C)[nH]c2ccccc12)Cc1cc(OC)c(OC)c(OC)c1	-0.55	-0.38	-0.5	-5	18	-48
Cc1ccccc1OCCCCn1cnc2ccccc21	-2.2	.	.	46	11	-30
O=C(CN1CC(c2ccccc2)CC1=O)N/N=C/c1cc(Br)ccc1O (stereo not drawn)	-1	0.3	-4	16	98*	-3
CCCn1c(C)cc(C(=O)COC(=O)CN=C2NS(=O)(=O)c3ccccc32)c1C	-0.51	0.97	-0.25	-4	55*	21
